Test results published in PubChem BioAssay (NCATS).
Inconclusive results are not listed. Entries that show only a call come without a potency. Unmarked numbers belong to inactive results. Calls of active or inactive are those of the source. Calls come from the whole dose curve; as a rule, active = well fitted activation curve with a large enough effect; inconclusive = small, poorly fitted or top-dose-only effect; inactive = flat fitted curve, though single readings scatter.

Test: Primary redox qHTS assay for identification of artifact compounds. (AID 1845223)
Details: Amplex Red/HRP redox cycling with DTT, fluorescence; series mostly up to 53.8 µM
Summary of the method: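 Amplex Red (25 uM) and HRP (250 mU/mL) in HBSS, with compounds for 15 min, then 250 uM DTT for 30 min, room temperature, dark. Fluorescence 525/598 nm read; normalized to DMSO and 10 uM DA3003; Hill fit.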
For `C=C1CC[C@H]2[C@@](C)(CCC(O)[C@@]2(C)CO)[C@@H]1C/C=C(/C(=O)O)C(O)CO` (some centres undefined), the Potency was “inactive”.
With `O=C(O[C@H]1[C@@H]2C=CO[C@@H](O[C@@H]3O[C@H](CO)[C@@H](O)[C@H](O)[C@H]3O)[C@@H]2[C@@]2(CO)O[C@@H]12)c1ccc(O)c(O)c1` the Potency was “inactive”.
With `CC1(C)CCCC2(C)C1C(O)C=C(CO)C2(O)C(=O)O` (centres undefined) the Potency was “inactive”.
For `CC(=O)N1c2ccccc2C2(O)CC3C(=O)NC(CC(C)C)C(=O)N3C12` (centres undefined), the Potency was “inactive”.
In the case of `CC(C)C(C#N)O[C@@H]1O[C@H](CO[C@@H]2OC[C@](O)(CO)[C@H]2O)[C@@H](O)[C@H](O)[C@H]1O` (some centres undefined), the Potency is reported as “inactive”.
For `CO/N=C(/C(=O)N[C@@H]1C(=O)N2C(C(=O)O)=C(CSC(=O)c3ccco3)CS[C@H]12)c1csc(N)n1`, the Potency was “inactive”.
For `CC(=O)OCCC(C)CCC1C(C)(O)CCC2C(C)(C)CCCC21C` (centres undefined), the Potency was “inactive”.
For `CC1OC(O[C@H]2[C@@H](O)C[C@@]3(C)C([C@H](O)C[C@]4(C)C3CC=C3C5CC(C)(C)CC[C@]5(C(=O)OC5OC(CO)C(O)C(O)C5OC5OCC(OC6OCC(OC7OCC(O)C(O)C7O)C(O)C6O)C(OC6OCC(O)(CO)C6O)C5O)CC[C@]34C)[C@]2(C)CO)C(O)C(O)C1O` (some centres undefined), the redox activity (% of DA3003) was 1.03% [at 11.5 µM].
Work on `C[C@@H]1O[C@@H](O[C@@H]2[C@@H](O)[C@@H](O)[C@H](O[C@@H]3[C@@H](O)[C@@H](O[C@]4(CO)O[C@H](CO)[C@@H](O)[C@@H]4OC(=O)/C=C/c4ccc(O)cc4)O[C@H](CO)[C@H]3OC(=O)/C=C/c3ccc(O)cc3)O[C@H]2C)[C@H](O)[C@H](O)[C@H]1O` yielded a redox activity (% of DA3003) of -13.4% [at 11.5 µM].
